Molecules are shown by their SMILES. Values without a mark were called inactive. Results filed as inconclusive are left out. Activity calls are given as the source filed them. Unless noted, the call rests on the fitted dose curve; in most records, active means well fitted curve in the direction sought with a large enough effect in the repeat runs; inconclusive means weak or mixed curves; inactive means no such curve, though single readings can be large; an effect the other way counts as inactive or inconclusive.

A short description of assay [1]: qHTS assay to identify small molecule agonists of the estrogen receptor alpha (ER-alpha) signaling pathway in the presence of an antagonist - cell viability counter screen (AID 1259386).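 Further: series mostly up to about 92 µM; cells exposed to compounds for 22 h at 37 °C before the viability read; nearly all actives have a fitted effect of over 30% in size.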 Put shortly: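 VM7Luc4E2, stripped-serum pre-culture 5 d; 24hr plating; +ICI-182,780 10.0nM final; cpds 15 conc, 22hr, 37C/5% CO2; CellTiter-Fluor added at 21hr, fluorescence 1hr later.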

The target in assay [2] is Progesterone receptor (Homo sapiens) (UniProt P06401). Kind of assay: qHTS assay to identify small molecule agonists of the progesterone receptor (PR) signaling pathway (AID 1346784; calls by dose curve; further: nearly all actives have a fitted effect of over 30% in size). In short, it runs like this:
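PR-UAS-bla HEK 293T cells (beta-lactamase reporter under UAS) in 2% charcoal-stripped FBS, dosed with 23 nL compound after 6 hr, incubated 16hr at 37C. LiveBLAzer B/G FRET substrate added, fluorescence read after 2 hours.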
On the technique in general: qHTS replaces the single test concentration by a dilution series.

Assay [3] has the same target. Kind of assay: qHTS assay to identify small molecule antagonists of the progesterone receptor (PR) signaling pathway (AID 1346795; active means well fitted inhibition curve with a large enough effect in the signal ratio in the repeat runs, not every such curve was filed as active; the % refers to the signal ratio). Put shortly:
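PR-UAS-bla HEK293T cells with beta-lactamase reporter under UAS control, in 2% charcoal-stripped FBS, treated with compounds plus 1 nM promegestone (R5020, final) for 16 hr at 37C. Read-out: FRET beta-lactamase substrate fluorescence after 2 hr at room temperature.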

Assay [4] in a line: qHTS assay to identify small molecule antagonists of the progesterone receptor (PR) signaling pathway - cell viability counter screen (AID 1346798). Further: series mostly up to about 92 µM; nearly all actives have a fitted effect of over 50% in size. Put shortly:
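PR-UAS-bla HEK293T cells, 3,000/well in 2% charcoal-stripped FBS medium, dosed with compounds plus R5020 agonist and incubated 16 h at 37C. Viability then measured in the same wells by CellTiter-Glo luminescence after 30 min at RT.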

Assay [5] is described as follows: qHTS assay to identify small molecule antagonists of the TGF-beta/Smad signaling pathway - cell viability counter screen (AID 1346824). Further: nearly all actives have a fitted effect of over 50% in size. In short, it runs like this: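 SBE-bla HEK 293T cells, incubated overnight, then compound plus 0.25 ng/mL TGF-beta1 (stock added) for 5 hr at 37 C. Viability was read in the same wells by CellTiter-Glo luminescence after 30 min at room temperature.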

Assay [6] is described as follows: qHTS assay to identify small molecule agonists of the TGF-beta/Smad signaling pathway - cell viability counter screen (AID 1346829). Further: top concentration of the series differs between compounds; nearly all actives have a fitted effect of over 45% in size. Put shortly: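 Luminescence from CellTiter-Glo, read after a 30 min room-temperature incubation, gives cell viability of SBE-bla HEK 293T cells treated 5 hr with compounds at 37 C.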
A short description of assay [7]: qHTS assay to identify small molecule agonists of the TGF-beta/Smad signaling pathway (AID 1346859; active means well fitted activation curve with a large enough effect in the signal ratio in the repeat runs, not every such curve was filed as active; the % refers to the signal ratio; further: series mostly up to about 77 µM). Put shortly:
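SBE-bla HEK293T cells plated overnight, then compound exposure for 5 h at 37 C. Beta-lactamase reporter read with LiveBLAzer B/G FRET substrate after 2 h at room temperature, fluorescence at 405 nm excitation, 460/530 nm emission.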

Assay [8] deals with Thyrotropin-releasing hormone receptor (Homo sapiens) (UniProt P34981). Kind of assay: qHTS assay to identify small molecule antagonists of the thyrotropin-releasing hormone receptor (TRHR) signaling pathway (AID 1346877; active means well fitted inhibition curve with a large enough effect in the repeat runs, not every such curve was filed as active; further: series mostly up to about 51 µM). Put shortly:
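Intracellular calcium fluorescence, read kinetically every second over 3 min, reports TRH-evoked signalling in HEK293 cells carrying TRHR. Test compounds were added 5 min ahead of a 1 nM TRH challenge.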

Assay [9] shares this target. The assay is described as follows: qHTS assay to identify small molecule agonists of the thyrotropin-releasing hormone receptor (TRHR) signaling pathway (AID 1346891; calls by dose curve; further: series mostly up to about 58 µM). In short, it runs like this:
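HEK293 cells expressing TRHR plated 18 h at 37 C/5% CO2, calcium dye-loaded 2 h at 37 C, then compound added (agonist mode); kinetic calcium fluorescence read 3 min at 1 s intervals; 15 concentrations in triplicate.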

Assay [10] in a line: Human pregnane X receptor (PXR) small molecule agonists, qHTS cell viability counter screen (AID 1346977). Further: nearly all actives have a fitted effect of over 50% in size. In short, it runs like this: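 PXR-Luc HepG2 cells (2,000/well, 5% charcoal-stripped FBS) preincubated 5 hr, then exposed to compounds 24 hr at 37 C. Viability read in the same wells by CellTiter-Fluor fluorescence, reagent added at 23 hr, 1 hr incubation.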
The nature of assay [11]: Caspase-3/7 induction in HepG2 cells by small molecules, qHTS assay (AID 1346978). Further: nearly all actives have a fitted effect of over 15% in size. Further: potency means the concentration at half of the fitted maximal effect. Put shortly: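 Wild-type HepG2 cells, 2,000/well, settled 5 hr at 37 C and 5% CO2, then compound-treated for 17 hr; caspase-3/7 activity read by luminescent Caspase-Glo 3/7 after 30 min at room temperature.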
A short description of assay [12]: Caspase-3/7 induction in CHO-K1 cells by small molecules, qHTS cell viability counter screen (AID 1346979). Further: nearly all actives have a fitted effect of over 35% in size. In short, it runs like this: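 Wild-type CHO-K1 cells (1,500/well) treated with compound after 5 h plating; after 16 h at 37C, viability read as CellTiter-Fluor fluorescence following 1 h reagent incubation, in the same wells as the caspase read.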
Assay [13] in a line: Caspase-3/7 induction in CHO-K1 cells by small molecules, qHTS assay (AID 1346980). Further: nearly all actives have a fitted effect of over 15% in size. Put shortly: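 Wild-type CHO-K1 cells exposed to compounds for 17hr at 37 C, 5% CO2. Caspase-3/7 activity then measured by Caspase-Glo 3/7 luminescence after 30min at room temperature.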
The nature of assay [14]: Caspase-3/7 induction in HepG2 cells by small molecules, qHTS cell viability counter screen (AID 1346981). Further: series mostly up to about 92 µM; nearly all actives have a fitted effect of over 30% in size. Put shortly:
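HepG2, WT, 2,000 cells/well; 5 hr pre-incubation 37 C/5% CO2; compound pin-transferred from DMSO; 16 hr exposure; CellTiter-Fluor, 1 hr; fluorescence read.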

Assay [15] has as its target Nuclear receptor subfamily 1 group I member 2 (Homo sapiens) (UniProt O75469). Kind of assay: Human pregnane X receptor (PXR) small molecule agonists, qHTS assay (AID 1346982). Further: nearly all actives have a fitted effect of over 35% in size. Further: potency means the concentration at half of the fitted maximal effect. Put shortly:
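Luciferase signal from ONE-Glo (30 min, room temperature) measured activation of hPXR-driven CYP3A4 reporter expression in PXR-Luc HepG2 cells treated with compounds for 24 hr at 37 C.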

Assay [16] has as its target Nuclear receptor subfamily 1 group I member 2 (Rattus norvegicus) (UniProt Q9R1A7). The assay is described as follows: Rat pregnane X receptor (rPXR) activation by small molecules, qHTS assay (AID 1346983). Further: nearly all actives have a fitted effect of over 20% in size. The following applies: rPXR luciferase reporter cells, One-Glo luminescence, 24 h; active compounds read high. In short, it runs like this: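 Cell-based rPXR activation assay: rPXR cells, 2,000 per well, rested 5hr at 37 C, then exposed to compounds in DMSO for 24 hr at 37 C. Luciferase activity read by One-Glo luminescence after 30 min at room temperature.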

The target of assay [17] is Nuclear receptor subfamily 1 group I member 2 (Homo sapiens) (UniProt O75469). Kind of assay: CYP3A4 induction through human pregnane X receptor (PXR) by small molecules, qHTS assay (AID 1346984). Further: nearly all actives have a fitted effect of over 40% in size. Put shortly: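 Luminescence readout: luciferase signal after One-Glo (30 min, room temperature), following 3 h at 37C with 3uM final Luciferin-IPA P450 substrate. Cells were DPX-2 (HepG2, PXR/CYP3A4-luc co-transfected) dosed for 24 h.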
Sequence of Nuclear receptor subfamily 1 group I member 2 (Homo sapiens) (O75469 whole entry, looked up): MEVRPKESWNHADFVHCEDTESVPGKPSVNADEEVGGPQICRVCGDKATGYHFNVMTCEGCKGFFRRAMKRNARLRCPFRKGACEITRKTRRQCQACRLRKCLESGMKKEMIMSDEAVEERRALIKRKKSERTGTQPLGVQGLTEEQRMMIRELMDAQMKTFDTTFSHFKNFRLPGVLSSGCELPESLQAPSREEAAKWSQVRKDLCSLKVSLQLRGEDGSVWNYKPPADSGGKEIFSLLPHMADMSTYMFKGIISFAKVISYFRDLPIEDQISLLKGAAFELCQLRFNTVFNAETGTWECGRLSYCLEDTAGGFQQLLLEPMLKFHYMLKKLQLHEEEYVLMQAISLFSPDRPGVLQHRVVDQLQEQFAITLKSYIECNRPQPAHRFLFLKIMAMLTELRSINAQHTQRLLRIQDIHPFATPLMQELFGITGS

Assay [18] has the same target. The assay is described as follows: Human pregnane X receptor (PXR) activation by small molecules, qHTS assay (AID 1346985). Further: nearly all actives have a fitted effect of over 40% in size. Further: potency means the concentration at half of the fitted maximal effect. Put shortly:
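DPX-2 cells (HepG2 co-transfected with a PXR response element and a CYP3A4-promoter luciferase construct) were seeded at 2,000 per well, rested 5 hr at 37C, then exposed to DMSO-dissolved compounds for 24 hr. Activation was read as luciferase luminescence.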

The nature of assay [19]: qHTS assay to identify small molecule agonists of the progesterone receptor (PR) signaling pathway - cell viability counter screen (AID 1346799; calls by dose curve; further: nearly all actives have a fitted effect of over 45% in size). Put shortly:
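Counter screen in the PR-UAS-bla HEK293T wells (2% charcoal-stripped FBS, 16 h compound exposure at 37 C) after the bla read. CellTiter-Glo added, 30 min at room temperature, luminescence read as cell viability.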
On the % scale 0 is the no-effect control and ±100 the full control effect.

Sequence of Thyrotropin-releasing hormone receptor (Homo sapiens) (P34981 whole entry, looked up): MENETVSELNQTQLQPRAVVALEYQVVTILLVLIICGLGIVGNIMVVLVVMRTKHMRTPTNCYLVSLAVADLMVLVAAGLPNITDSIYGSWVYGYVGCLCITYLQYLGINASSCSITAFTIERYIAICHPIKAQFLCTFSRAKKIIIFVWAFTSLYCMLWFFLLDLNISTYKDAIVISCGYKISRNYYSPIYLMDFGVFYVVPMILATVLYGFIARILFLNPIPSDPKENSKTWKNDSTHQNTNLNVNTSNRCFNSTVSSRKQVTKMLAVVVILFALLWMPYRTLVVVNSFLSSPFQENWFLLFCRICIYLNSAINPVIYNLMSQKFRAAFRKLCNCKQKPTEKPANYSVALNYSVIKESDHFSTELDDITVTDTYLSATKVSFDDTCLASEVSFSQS
Sequence of Progesterone receptor (Homo sapiens) (P06401 whole entry, looked up): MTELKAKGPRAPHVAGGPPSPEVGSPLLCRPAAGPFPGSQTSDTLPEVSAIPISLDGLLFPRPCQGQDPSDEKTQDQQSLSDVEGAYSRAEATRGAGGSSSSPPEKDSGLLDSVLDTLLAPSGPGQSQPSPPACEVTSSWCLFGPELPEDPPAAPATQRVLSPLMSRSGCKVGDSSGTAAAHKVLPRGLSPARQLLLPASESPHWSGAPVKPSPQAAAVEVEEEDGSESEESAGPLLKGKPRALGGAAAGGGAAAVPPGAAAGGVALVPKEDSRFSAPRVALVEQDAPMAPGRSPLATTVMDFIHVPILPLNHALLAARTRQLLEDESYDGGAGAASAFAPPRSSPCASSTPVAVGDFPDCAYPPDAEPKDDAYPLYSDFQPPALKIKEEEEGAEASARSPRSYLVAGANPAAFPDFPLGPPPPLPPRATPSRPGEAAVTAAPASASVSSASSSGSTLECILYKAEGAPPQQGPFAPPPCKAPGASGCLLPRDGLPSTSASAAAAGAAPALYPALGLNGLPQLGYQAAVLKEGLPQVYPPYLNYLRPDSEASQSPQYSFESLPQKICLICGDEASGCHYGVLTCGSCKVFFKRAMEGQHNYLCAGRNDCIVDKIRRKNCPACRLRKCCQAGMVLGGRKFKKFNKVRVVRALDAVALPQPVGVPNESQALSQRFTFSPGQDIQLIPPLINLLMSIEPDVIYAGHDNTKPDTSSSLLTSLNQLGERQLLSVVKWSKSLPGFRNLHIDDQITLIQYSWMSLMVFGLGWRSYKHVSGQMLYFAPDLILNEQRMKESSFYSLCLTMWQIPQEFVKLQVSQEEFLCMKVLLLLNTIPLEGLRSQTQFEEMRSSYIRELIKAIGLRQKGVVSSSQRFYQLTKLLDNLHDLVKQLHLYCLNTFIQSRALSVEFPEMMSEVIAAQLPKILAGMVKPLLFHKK
Sequence of Nuclear receptor subfamily 1 group I member 2 (Rattus norvegicus) (Q9R1A7 whole entry, looked up): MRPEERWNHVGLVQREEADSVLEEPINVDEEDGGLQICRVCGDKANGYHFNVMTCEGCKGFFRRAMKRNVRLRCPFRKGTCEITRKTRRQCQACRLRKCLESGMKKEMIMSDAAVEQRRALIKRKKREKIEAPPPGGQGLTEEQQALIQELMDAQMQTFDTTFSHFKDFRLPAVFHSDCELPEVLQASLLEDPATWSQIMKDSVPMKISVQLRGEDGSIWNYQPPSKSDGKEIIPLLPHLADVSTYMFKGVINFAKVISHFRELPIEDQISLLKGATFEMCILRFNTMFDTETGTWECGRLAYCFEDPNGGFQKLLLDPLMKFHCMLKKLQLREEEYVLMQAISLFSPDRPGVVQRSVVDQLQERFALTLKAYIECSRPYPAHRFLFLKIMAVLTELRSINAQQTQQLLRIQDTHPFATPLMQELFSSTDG

Regarding `COc1cc(NS(=O)(=O)c2ccc(N)cc2)nc(OC)n1`, the Potency entry in assay [1], in assay [2], in assay [3], in assay [4], in assay [10] and in assay [11] was “inactive” each time. In addition, the Potency entry in [12], in assay [14], in [15], in [17] and in assay [18] was “inactive” each time. For the same molecule, the outcome in [5], in assay [6], in [7], in assay [8], in assay [9] and in [13] was inactive. Moreover, the max activation in assay [16] was -2.35%.
In the case of `Cc1ccccc1C(=O)Nc1ccc(C(=O)N2CCCC(N(C)C)c3ccccc32)cc1` (centres undefined), the Potency entry in [1], in assay [2], in assay [3], in assay [4], in [19] and in [14] was “inactive” each time. Moreover, the molecule was classed as inactive in assay [5], in assay [6], in [7], in assay [8], in assay [9] and in assay [13]. Also, the Potency in assay [11] was 3.76 µM (active); in assay [15] it was 0.298 µM (active).
Regarding `CCCCCCCCC(=O)Cl`, the Potency result in assay [2], in assay [3], in [4], in assay [19], in [10] and in [11] was “inactive” each time. The Potency result in assay [12], in [14] and in assay [15] was “inactive” each time. The outcome in assay [5], in assay [6], in assay [7], in assay [8] and in assay [9] was inactive.
As for `CC1(CO)CN(c2ccccc2)NC1=O` (centres undefined), the Potency result in assay [1], in [2], in [3], in [4], in [19] and in assay [10] was “inactive” each time. Further, the Potency result in assay [11], in assay [12] and in assay [14] was “inactive” each time. Further, the result in [6], in [7], in [8], in [9] and in assay [13] was inactive. The Potency in [15] was 61.1 µM (active).
Turning to `CCCCCOC(=O)CCC`, the Potency entry in assay [1], in assay [2], in assay [4], in [19], in [10] and in assay [11] was “inactive” throughout. Also, the Potency result in assay [12] and in assay [15] was “inactive” throughout. The result in [5], in [6], in assay [7] and in [13] was inactive.
For `O=C1c2ccccc2C(=O)N1CCl`, the Potency entry in assay [1], in assay [2], in assay [3], in assay [4], in [10] and in assay [11] was “inactive” throughout. In addition, the Potency entry in [12], in assay [14] and in [15] was “inactive” throughout. Further, the molecule was classed as inactive in assay [5], in assay [6], in assay [7], in [8] and in [9].
Turning to `COc1ccc(S(=O)(=O)N2c3ccc(Cl)cc3[C@@](O)(c3ccccc3Cl)[C@H]2C(=O)N2CCC[C@@H]2C(N)=O)cc1OC`, the Potency entry in [2], in assay [3], in assay [4], in assay [19], in assay [10] and in assay [11] was “inactive” each time. In addition, the Potency result in assay [12], in [14] and in assay [17] was “inactive” in each case. Moreover, the molecule was classed as inactive in assay [5], in [6], in assay [7], in assay [8], in [9] and in assay [13]. In addition, in [16], the max activation was 11.3%. Moreover, the Potency in [18] was 14.1 µM (active).

For the origin of these results see PubChem BioAssay (Tox21).
